Data on eleven compounds can be found in article PMC8159961, “Exploring protein hotspots by optimized fragment pharmacophores” (Nature Communications, 2021).

The structures appear in SMILES notation. Values without a mark were called inactive. No rule for the calls is given here.

The experiment deals with histone methyltransferase SET domain containing 2 (SETD2) (Homo sapiens, UniProt Q9BYW2). Briefly: primary screen, binary call; higher = more effect of the substance. On the procedure: The Chemiluminescence assay evaluates SETD2 specific tri -methylation activity towards histone H3K36. The kit consist s of recombinant SETD2, S-adenosylmethionine and a specific H3K36me3 antibody and was performed according to the manufacturer’s protocol (Catalo g- No. 52060, https://bpsbioscience.com/setd2 -chemiluminescent-assay-kit-52060). Values were blank corrected and normalized . Enzymatic activities were calculated relative to the positive control of the kit (full enzymatic activity) and to the known SET doma in inhibitor Sinefungin28 used as negative control (complete enzymatic activity inhibition). Compounds used were diluted in DMSO.
histone methyltransferase SET domain containing 2 (SETD2), sequence (Q9BYW2 whole entry, looked up, the tested form may be a part): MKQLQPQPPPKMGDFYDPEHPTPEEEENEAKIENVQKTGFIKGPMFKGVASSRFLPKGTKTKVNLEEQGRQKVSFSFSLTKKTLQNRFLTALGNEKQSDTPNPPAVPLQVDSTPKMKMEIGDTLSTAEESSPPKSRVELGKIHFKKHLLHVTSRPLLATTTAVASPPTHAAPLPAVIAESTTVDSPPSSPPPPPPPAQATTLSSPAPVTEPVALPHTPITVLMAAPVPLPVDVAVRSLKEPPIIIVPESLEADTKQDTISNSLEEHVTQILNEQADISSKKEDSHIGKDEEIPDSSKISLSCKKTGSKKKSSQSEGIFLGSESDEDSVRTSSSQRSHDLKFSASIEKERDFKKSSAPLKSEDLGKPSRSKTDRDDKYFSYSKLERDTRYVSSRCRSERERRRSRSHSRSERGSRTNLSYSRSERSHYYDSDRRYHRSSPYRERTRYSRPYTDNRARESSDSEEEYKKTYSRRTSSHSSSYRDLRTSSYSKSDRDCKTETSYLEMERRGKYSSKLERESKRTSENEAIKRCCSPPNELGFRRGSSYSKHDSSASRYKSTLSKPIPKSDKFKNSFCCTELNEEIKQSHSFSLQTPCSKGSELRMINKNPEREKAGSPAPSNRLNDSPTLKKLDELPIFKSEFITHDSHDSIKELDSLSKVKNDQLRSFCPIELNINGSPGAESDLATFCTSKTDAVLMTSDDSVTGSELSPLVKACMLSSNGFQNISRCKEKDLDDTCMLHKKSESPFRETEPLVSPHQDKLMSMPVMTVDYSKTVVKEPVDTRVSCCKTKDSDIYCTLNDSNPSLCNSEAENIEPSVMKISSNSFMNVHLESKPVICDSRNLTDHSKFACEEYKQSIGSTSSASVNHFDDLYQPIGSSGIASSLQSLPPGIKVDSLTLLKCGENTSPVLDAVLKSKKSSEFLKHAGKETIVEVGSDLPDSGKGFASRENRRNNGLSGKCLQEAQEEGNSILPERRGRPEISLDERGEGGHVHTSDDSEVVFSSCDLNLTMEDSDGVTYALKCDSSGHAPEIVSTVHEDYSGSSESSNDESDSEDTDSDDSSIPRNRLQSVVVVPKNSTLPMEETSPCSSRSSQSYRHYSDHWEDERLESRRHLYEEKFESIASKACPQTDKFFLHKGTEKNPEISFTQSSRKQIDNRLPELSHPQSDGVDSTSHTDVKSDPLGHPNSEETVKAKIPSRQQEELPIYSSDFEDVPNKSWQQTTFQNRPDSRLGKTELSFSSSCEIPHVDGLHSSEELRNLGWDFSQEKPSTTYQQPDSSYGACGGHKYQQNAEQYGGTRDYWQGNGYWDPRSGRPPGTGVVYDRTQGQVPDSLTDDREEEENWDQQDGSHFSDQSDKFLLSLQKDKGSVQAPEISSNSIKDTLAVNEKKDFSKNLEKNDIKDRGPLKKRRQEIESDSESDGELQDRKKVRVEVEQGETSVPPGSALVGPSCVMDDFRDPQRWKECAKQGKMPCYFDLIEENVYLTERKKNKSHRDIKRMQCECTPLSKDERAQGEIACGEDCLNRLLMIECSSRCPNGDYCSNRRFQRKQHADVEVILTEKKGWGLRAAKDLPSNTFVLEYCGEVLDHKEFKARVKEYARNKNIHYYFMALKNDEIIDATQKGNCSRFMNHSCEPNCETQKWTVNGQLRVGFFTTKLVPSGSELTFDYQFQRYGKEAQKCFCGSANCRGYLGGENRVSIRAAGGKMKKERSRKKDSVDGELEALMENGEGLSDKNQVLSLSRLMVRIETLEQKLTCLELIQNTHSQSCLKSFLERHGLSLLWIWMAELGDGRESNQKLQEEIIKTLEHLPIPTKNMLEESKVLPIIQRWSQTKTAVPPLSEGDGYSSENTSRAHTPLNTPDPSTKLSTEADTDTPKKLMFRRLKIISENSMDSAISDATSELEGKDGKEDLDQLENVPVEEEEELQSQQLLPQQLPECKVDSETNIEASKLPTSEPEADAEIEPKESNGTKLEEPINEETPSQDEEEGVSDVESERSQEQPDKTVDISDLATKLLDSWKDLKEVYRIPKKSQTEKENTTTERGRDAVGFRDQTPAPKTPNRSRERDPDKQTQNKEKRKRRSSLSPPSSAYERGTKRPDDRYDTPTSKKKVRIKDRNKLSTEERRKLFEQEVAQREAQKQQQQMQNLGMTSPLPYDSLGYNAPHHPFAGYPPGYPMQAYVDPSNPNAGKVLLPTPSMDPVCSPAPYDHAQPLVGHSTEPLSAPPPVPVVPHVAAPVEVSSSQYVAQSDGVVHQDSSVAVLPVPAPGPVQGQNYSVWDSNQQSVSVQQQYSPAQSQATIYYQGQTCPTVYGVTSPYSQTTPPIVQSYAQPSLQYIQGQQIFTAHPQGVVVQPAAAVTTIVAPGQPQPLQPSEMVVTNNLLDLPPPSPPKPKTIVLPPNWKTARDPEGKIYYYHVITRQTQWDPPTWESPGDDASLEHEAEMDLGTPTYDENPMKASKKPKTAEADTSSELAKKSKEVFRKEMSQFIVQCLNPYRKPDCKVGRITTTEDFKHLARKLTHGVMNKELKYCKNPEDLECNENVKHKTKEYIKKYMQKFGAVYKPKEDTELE
Regarding `CC(=O)c1ccc2c(c1)CCCN2`, the SETD2 is 0.
Consider `N[C@H]1c2ccccc2C[C@H]1CO`, for which the SETD2 was 0.
Next, `COc1ccccc1C1CCNCC1`: 0.
As to `O=C(O)c1cnc(-c2ccccc2)s1`, the SETD2 was 0.
For `O=C(CN1CCNCC1)c1ccccc1`, the SETD2 was 0.
As to `NC(=O)N1CCC(C(=O)O)CC1`, the SETD2 is 0.
Regarding `Oc1nnc(-c2ccccc2)o1`, the SETD2 is 0.
Turning to `Oc1cnc(-c2ccccc2)nc1`, the SETD2 was 0.
Consider `CS(=O)(=O)Nc1ccc(C(=O)O)cc1`, for which the SETD2 is 1 (active).
`Cn1nc(C(F)(F)F)cc1O`: the SETD2 is 0.
In the case of `O=C(O)c1cccc(Nc2ncccn2)c1`, the SETD2 is 0.
